Consider 20 compounds from PubChem BioAssay (NCI).

This is part of a sample that, as a whole, favours compounds with a hit. Of some 83,000 tested, about 20% had one in any assay.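 The test compound was applied at a single concentration to cells in 96-well plates for 48 hours, and percent growth was recorded.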 Unmarked numbers belong to inactive results. The source made the active and inactive calls. Rule for the calls: active = growth percent below 10; inactive = the rest.

Among the test systems are NCI-H23 lung; NCI-H322M lung; HOP-62 NSCLC; NCI-H460 lung; HOP-92 NSCLC; NCI-H522 lung; A549/ATCC NSCLC; 786-0 renal; COLO 205 colon.
Common to all, as to experiment: NCI-60 one-dose screen, 48 h (100 = growth as untreated, 0 = no growth, -100 = all killed)
Common to all, as to conditions: 10 µM unless noted

On to `CCOC(=O)Cn1c(O)c(N=Nc2ccc(S(N)(=O)=O)cc2)c2cc(Br)ccc21`, for which the growth in the experiment with NCI-H23 lung was 77.1%; in the experiment with NCI-H322M lung, 77.7%; in the experiment on HOP-62 NSCLC, 65%; with NCI-H460 lung, 44.1%; in the experiment on HOP-92 NSCLC, 96.4%; in the experiment on NCI-H522 lung, 70.8%. Also, the growth is 30.7% in the experiment on A549/ATCC NSCLC, 99.2% in the experiment with 786-0 renal and 58% in the experiment on COLO 205 colon.
Consider `O=C1NCCC12CCN(c1c(Cl)cncc1-c1ccc(O)cc1)CC2`, for which the growth in the experiment with NCI-H23 lung is 100%; in the experiment with NCI-H322M lung, 103%; in the experiment on HOP-62 NSCLC, 112%; with NCI-H460 lung it was 104%; with HOP-92 NSCLC, 114%; in the experiment on NCI-H522 lung it was 78%. The growth was 94.6% in the experiment with A549/ATCC NSCLC, 100% in the experiment on 786-0 renal and 105% with COLO 205 colon.
Regarding `O=C(NCc1ccccc1)Nc1ccccc1CNc1nc(Nc2ccc(OCCN3CCCC3)cc2)ncc1Cl`, the growth with NCI-H23 lung is 85.4%; in the experiment with NCI-H322M lung, 109%; in the experiment on HOP-62 NSCLC, 86.2%; with NCI-H460 lung, 39.4%; with HOP-92 NSCLC it was 83.8%; in the experiment with NCI-H522 lung it was 108%. The results for the growth in the experiment with A549/ATCC NSCLC, with 786-0 renal and in the experiment with COLO 205 colon were 97.5%, 46.7% and 112%, respectively.
On to `CCCCNc1ccc(C#N)c(OCCN(CC)CC)c1`, for which the growth in the experiment on NCI-H23 lung was 92.8%; with NCI-H322M lung, 100%; in the experiment with HOP-62 NSCLC it was 101%; with NCI-H460 lung, 104%; in the experiment with HOP-92 NSCLC, 94.4%; in the experiment on NCI-H522 lung, 92.8%. For the same compound, the growth in the experiment with A549/ATCC NSCLC was 101%; in the experiment with 786-0 renal it was 112%; with COLO 205 colon, 100%.
With `COc1ccc2c(c1)[n+]([O-])c(C(=O)/C=C/C=C(\Cl)c1cc(OC)c(OC)c(OC)c1)c(C)[n+]2[O-]`, the growth was 79.7% in the experiment with NCI-H23 lung; 87.5% with NCI-H322M lung; -3.57% (active) in the experiment on HOP-62 NSCLC; 102% in the experiment with NCI-H460 lung; 61.3% with HOP-92 NSCLC; 56.6% with NCI-H522 lung. Moreover, the growth in the experiment on A549/ATCC NSCLC is 98.4%; in the experiment on 786-0 renal, 61.4%; in the experiment with COLO 205 colon it was 127%.
Consider `COC(=O)/C=C1/SC(=Nc2ccc(C)cc2)N(CCc2c[nH]c3ccc(O)cc23)C1=O`, for which the growth in the experiment on NCI-H23 lung was 72.7%; in the experiment on NCI-H322M lung it was 97.7%; in the experiment on HOP-62 NSCLC, 55.6%; with NCI-H460 lung, 52.2%; in the experiment with HOP-92 NSCLC, 53.7%; in the experiment on NCI-H522 lung, 42.5%. Further, the figures for the growth in the experiment with A549/ATCC NSCLC, with 786-0 renal and with COLO 205 colon were 84%, 57.2% and 108%, respectively.
As for `C=CCc1c(O)c(C(=O)/C=C/c2ccc(Cl)cc2)c(OC)c2ccoc12`, the growth was 57.1% with NCI-H23 lung; 75.8% in the experiment with NCI-H322M lung; 85.4% in the experiment with HOP-62 NSCLC; 49.8% with NCI-H460 lung; 48.6% with HOP-92 NSCLC; 35.7% in the experiment with NCI-H522 lung. The figures for the growth with A549/ATCC NSCLC, in the experiment on 786-0 renal and in the experiment with COLO 205 colon were 47.3%, 78% and 73.7%, respectively.
Consider `O=[N+]([O-])c1ccc(N/N=C(/C(=N/Nc2ccc([N+](=O)[O-])cc2)c2ccccc2)c2ccccc2)cc1`, for which the growth is 82.5% in the experiment with NCI-H23 lung; 81.1% with NCI-H322M lung; 76.6% with HOP-62 NSCLC; 46.2% in the experiment on NCI-H460 lung; 107% in the experiment on HOP-92 NSCLC; 50.8% in the experiment with NCI-H522 lung. Moreover, the growth in the experiment with A549/ATCC NSCLC was 90.9%; in the experiment on 786-0 renal it was 103%; in the experiment on COLO 205 colon, 87.3%.
As for `Cc1ccc(Sc2nnc(/N=C3\C(=O)Nc4ccccc43)s2)cc1`, the growth is 107% with NCI-H23 lung; 97.1% in the experiment with NCI-H322M lung; 96.5% in the experiment on HOP-62 NSCLC; 104% with NCI-H460 lung; 94.6% with NCI-H522 lung; 92.1% in the experiment on A549/ATCC NSCLC. Besides, the growth is 99.5% with 786-0 renal and 116% in the experiment on COLO 205 colon.
With `O=C(CSc1nnc2n1S(=O)(=O)c1ccccc1N2c1ccccc1)Nc1nc2ccc(F)cc2s1`, the growth was 80.3% in the experiment with NCI-H23 lung; 113% in the experiment with NCI-H322M lung; 82.3% with HOP-62 NSCLC; 106% in the experiment with NCI-H460 lung; 88% in the experiment with HOP-92 NSCLC; 87.2% in the experiment on NCI-H522 lung. Moreover, the growth in the experiment with A549/ATCC NSCLC was 93.3%; with 786-0 renal, 96.2%; with COLO 205 colon it was 106%.
For the compound `CCn1c(SCC(=O)c2ccc(Br)cc2)nnc1-c1ccncc1`, the growth in the experiment on NCI-H23 lung is 105%; in the experiment with NCI-H322M lung, 110%; with HOP-62 NSCLC it was 109%; in the experiment with NCI-H460 lung, 108%; in the experiment with HOP-92 NSCLC, 114%; with NCI-H522 lung, 96%. The growth in the experiment on A549/ATCC NSCLC was 106%; in the experiment on 786-0 renal, 114%; in the experiment with COLO 205 colon, 114%.
As for `CCN(CC)c1ccc(/C=C/C(=O)c2ccc(Nc3nc(Nc4ccccc4)nc(Nc4ccccc4)n3)cc2)cc1`, the growth with NCI-H23 lung was 62.5%; in the experiment with NCI-H322M lung, 62.4%; in the experiment with HOP-62 NSCLC it was 50.8%; in the experiment with NCI-H460 lung it was 24.8%; with HOP-92 NSCLC, 24.2%; in the experiment on NCI-H522 lung it was 46.8%. Further, the growth is 37.6% with A549/ATCC NSCLC, 61.8% in the experiment with 786-0 renal and 27.9% in the experiment on COLO 205 colon.
`N#C/C(=C\c1ccc(Br)cc1)n1nnc2ccc(F)cc21`: the growth was 16% with NCI-H23 lung; 9.42% (active) in the experiment on NCI-H322M lung; 31.4% in the experiment on HOP-62 NSCLC; -35.9% (active) in the experiment on NCI-H460 lung; 36.7% in the experiment on HOP-92 NSCLC; -18.2% (active) in the experiment with NCI-H522 lung. Besides, the values for the growth in the experiment with A549/ATCC NSCLC, in the experiment on 786-0 renal and with COLO 205 colon were 16.6%, -73.8% (active) and -12.9% (active), respectively.
On to `COC(C(=O)[C@@H](O)[C@@H](C)O)[C@@H]1Cc2cc3cc(O[C@H]4C[C@@H](O[C@H]5C[C@@H](O)[C@H](O)C(C)O5)[C@H](O)C(C)O4)cc(O)c3c(O)c2C(=O)[C@H]1O[C@H]1C[C@@H](O[C@H]2C[C@@H](O[C@H]3C[C@@H](OC)[C@H](O)C(C)O3)[C@@H](O)C(C)O2)[C@H](O)C(C)O1` (some centres not stated), for which the growth with NCI-H23 lung is 47.4%; with NCI-H322M lung it was 50.2%; in the experiment with HOP-62 NSCLC it was 18.8%; with NCI-H460 lung, 18.7%; in the experiment with HOP-92 NSCLC it was 64.2%; in the experiment on NCI-H522 lung, 15.5%. Further, the growth in the experiment with A549/ATCC NSCLC is 19.2%; in the experiment with 786-0 renal, 50.7%; in the experiment with COLO 205 colon, 31.2%.
As for `O=c1c2cc(-c3ccccc3)sc2nc2sc(-c3ccccc3)nn12`, the growth is 98.9% in the experiment on NCI-H23 lung; 104% with NCI-H322M lung; 102% with HOP-62 NSCLC; 100% in the experiment with NCI-H460 lung; 84.3% in the experiment on HOP-92 NSCLC; 95.7% in the experiment with NCI-H522 lung. Further, the growth is 91.6% with A549/ATCC NSCLC, 93% in the experiment with 786-0 renal and 109% in the experiment with COLO 205 colon.
As for `Clc1ccc(Nc2nnc(COc3ccccc3)c3ccccc23)cc1`, the growth in the experiment with NCI-H23 lung was 4.18% (active); with NCI-H322M lung, 21.2%; in the experiment on HOP-62 NSCLC, 13.1%; with NCI-H460 lung, 3.1% (active); with HOP-92 NSCLC it was -28% (active); with NCI-H522 lung, -17.4% (active). Besides, the growth in the experiment with A549/ATCC NSCLC is 4.64% (active); in the experiment with 786-0 renal, 5.25% (active); in the experiment on COLO 205 colon, -5.75% (active).
For `CC(C)N1CCN(Cc2ccc3c(NNC(=O)c4ccccc4)nc4cc(F)ccc4n23)CC1`, the growth with NCI-H23 lung was 28.6%; with NCI-H322M lung it was 29.3%; with HOP-62 NSCLC it was 24.9%; in the experiment on NCI-H460 lung, 3.96% (active); in the experiment with HOP-92 NSCLC, 49%; in the experiment on NCI-H522 lung, 22.8%. In addition, the growth in the experiment on A549/ATCC NSCLC is 16.2%; in the experiment with 786-0 renal it was 34.2%; with COLO 205 colon, 17.1%.
Turning to `O=C(c1ccc(Cl)cc1)N1CCN(c2ccnc3cc(Cl)ccc23)CC1`, the growth with NCI-H23 lung is 98.4%; in the experiment on NCI-H322M lung it was 96.5%; with HOP-62 NSCLC it was 102%; in the experiment on NCI-H460 lung it was 96.2%; in the experiment on HOP-92 NSCLC, 83.7%; in the experiment on NCI-H522 lung, 56.5%. The growth is 87% in the experiment with A549/ATCC NSCLC and 93.5% in the experiment on 786-0 renal.
For the compound `CCOC(=O)c1c(C)nc2c(c1N)CC(=O)N2Cc1cc(F)cc(Cl)c1`, the growth was 81.8% in the experiment with NCI-H23 lung; 107% in the experiment with NCI-H322M lung; 89.7% in the experiment on HOP-62 NSCLC; 98.1% with NCI-H460 lung; 66.8% in the experiment with NCI-H522 lung; 82.8% in the experiment on A549/ATCC NSCLC. Moreover, the growth was 88.2% with 786-0 renal and 121% in the experiment on COLO 205 colon.
On to `CCOC(=O)c1c(C)c2c(n1C)CSc1cc(C(=O)c3ccccc3)c(=O)[nH]c1-2`, for which the growth with NCI-H23 lung was 81.7% [100 µM]; in the experiment with NCI-H322M lung it was 90.5% [100 µM]; with HOP-62 NSCLC, 103% [100 µM]; with NCI-H460 lung, 79.6% [100 µM]; with HOP-92 NSCLC it was 84.4% [100 µM]; in the experiment with NCI-H522 lung it was 97.5% [100 µM]. Moreover, the growth in the experiment with A549/ATCC NSCLC was 78.9% [100 µM]; in the experiment on 786-0 renal, 106% [100 µM]; with COLO 205 colon, 117% [100 µM].
